Calls of active or inactive are those of the source. How the source made its calls: active means hit-call score of the fitted dose curve at least 0.9, where 1 is the maximum; inactive means score below 0.9.
Assay: ATG_EGR_CIS: Attagene CIS-FACTORIAL HepG2 Assay for human Early Growth Response 1 (EGR1) (AID 2282938)
Conditions: HepG2 Attagene CIS-FACTORIAL EGR reporter mRNA; actives raise or lower the signal
How it was run: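 Cell-based multiplex transcription assay: HepG2 carrying transfected cis-element reporter units, 24 h chemical treatment. Fluorescence from capillary electrophoresis of RT-PCR products gives mRNA levels; fitting is bidirectional relative to DMSO.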

**Q.** For `C1=Cc2ccccc2C1`, which outcome is on record?
**A.** inactive

**Q.** For `CCOC(=O)CC`, which outcome is on record?
**A.** inactive

**Q.** For `CCC(=O)Oc1ccc(/C(CC)=C(\CC)c2ccc(OC(=O)CC)cc2)cc1`, which AC50 is on record?
**A.** 45.1 µM (active)

**Q.** Which outcome does the source give for `CCCCCC/C=C\CCCCCCCC(=O)O` here?
**A.** inactive

**Q.** Which outcome does the source give for `Cc1cc(=O)n(-c2ccccc2)n1C` here?
**A.** inactive

**Q.** For `FC(F)(F)C(=NOCC1OCCO1)c1ccc(Cl)cc1`, which outcome is on record?
**A.** inactive

**Q.** Which AC50 does the source give for `CCOC(=O)N1CCC(=C2c3ccc(Cl)cc3CCc3cccnc32)CC1` here?
**A.** 6.7 µM (active)

**Q.** Which outcome does the source give for `Cc1ccc(C(C)c2ccc(C)c(C)c2)cc1C` here?
**A.** inactive

**Q.** For `CC(C)=CCC[C@H](C)CCO`, which outcome is on record?
**A.** inactive

**Q.** With `O=C1CCCCCCCCCCC(=O)OCCO1` as the compound, how does the outcome read?
**A.** inactive

**Q.** With `COCC(C)N` (stereo unspecified) as the compound, how does the outcome read?
**A.** inactive

**Q.** For `CC(C)CC(O)Cc1ccccc1` (stereo unspecified), which outcome is on record?
**A.** inactive

**Q.** Which outcome does the source give for `CCCCOCCOC(=O)COc1nc(Cl)c(Cl)cc1Cl` here?
**A.** inactive

**Q.** For `CC(C)=CC1CC(C)CCO1` (stereo unspecified), which outcome is on record?
**A.** inactive

**Q.** With `O=C(O)c1cc(Cl)cc([N+](=O)[O-])c1Cl` as the compound, how does the outcome read?
**A.** inactive

**Q.** Which outcome does the source give for `CCCCC(CC)COC(=O)c1ccccc1O` (stereo unspecified) here?
**A.** inactive

**Q.** For `Cc1cccc(OCCOc2cccc(C)c2)c1`, which outcome is on record?
**A.** inactive

**Q.** With `Cc1ccc([N+](=O)[O-])cc1S(=O)(=O)O` as the compound, how does the outcome read?
**A.** inactive

**Q.** For `Cc1oncc1C(=O)Nc1ccc(C(F)(F)F)cc1`, which outcome is on record?
**A.** inactive

**Q.** With `CC(C)c1ccc2cc(C(C)C)ccc2c1` as the compound, how does the outcome read?
**A.** inactive

**Q.** For `CCCCCCCCCCCCCOP(=O)(O)O`, which outcome is on record?
**A.** inactive

Assay: ATG_M_19_CIS: Attagene CIS-FACTORIAL HepG2 Assay for M19 Transcription Factor (Internal Marker) (AID 2282939)
Conditions: HepG2 Attagene CIS-FACTORIAL M19 internal marker reporter; actives raise or lower the signal
How it was run: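 Internal marker readout, fitted in both directions against DMSO, from HepG2 cells carrying transfected cis-element reporter constructs; RT-PCR and capillary electrophoresis of reporter mRNA after 24 h exposure.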

**Q.** For `C=C(C)C(=O)OCCO`, which outcome is on record?
**A.** inactive

**Q.** For `C1=Cc2ccccc2C1`, which outcome is on record?
**A.** inactive

**Q.** With `CCOC(=O)CC` as the compound, how does the outcome read?
**A.** inactive

**Q.** For `CCC(=O)Oc1ccc(/C(CC)=C(\CC)c2ccc(OC(=O)CC)cc2)cc1`, which outcome is on record?
**A.** inactive

**Q.** Which outcome does the source give for `CO[Si](CCC1CCC2OC2C1)(OC)OC` (stereo unspecified) here?
**A.** inactive

**Q.** With `CCCCCC/C=C\CCCCCCCC(=O)O` as the compound, how does the outcome read?
**A.** inactive

**Q.** Which outcome does the source give for `Cc1cc(=O)n(-c2ccccc2)n1C` here?
**A.** inactive

**Q.** For `FC(F)(F)C(=NOCC1OCCO1)c1ccc(Cl)cc1`, which outcome is on record?
**A.** inactive

**Q.** With `CCOC(=O)N1CCC(=C2c3ccc(Cl)cc3CCc3cccnc32)CC1` as the compound, how does the outcome read?
**A.** inactive

**Q.** With `COc1cc(C)ccc1C(C)C` as the compound, how does the outcome read?
**A.** inactive

**Q.** With `CCCCCCCOC(=O)CCC` as the compound, how does the outcome read?
**A.** inactive

**Q.** Which outcome does the source give for `Cc1ccc(C(C)c2ccc(C)c(C)c2)cc1C` here?
**A.** inactive

**Q.** Which outcome does the source give for `O=C(/C=C/C=C/c1ccc2c(c1)OCO2)N1CCCCC1` here?
**A.** inactive

**Q.** With `CC(C)=CCC[C@H](C)CCO` as the compound, how does the outcome read?
**A.** inactive

**Q.** Which outcome does the source give for `O=C1CCCCCCCCCCC(=O)OCCO1` here?
**A.** inactive

**Q.** With `COCC(C)N` (stereo unspecified) as the compound, how does the outcome read?
**A.** inactive

**Q.** Which outcome does the source give for `CC(=O)[C@@]1(O)CC[C@H]2[C@@H]3C[C@H](C)C4=CC(=O)C=C[C@]4(C)[C@@]3(F)[C@@H](O)C[C@@]21C` here?
**A.** inactive

**Q.** Which outcome does the source give for `CC(C)CC(O)Cc1ccccc1` (stereo unspecified) here?
**A.** inactive

**Q.** With `CCCCOCCOC(=O)COc1nc(Cl)c(Cl)cc1Cl` as the compound, how does the outcome read?
**A.** inactive

**Q.** For `COC(=O)/C=C\C(=O)O`, which outcome is on record?
**A.** inactive

**Q.** For `C=C[Si](OC(C)=O)(OC(C)=O)OC(C)=O`, which outcome is on record?
**A.** inactive

**Q.** Which outcome does the source give for `Cc1c(C)c([N+](=O)[O-])c(C(C)(C)C)c([N+](=O)[O-])c1C` here?
**A.** inactive

**Q.** For `O=[N+]([O-])C1(Br)COCOC1`, which outcome is on record?
**A.** inactive

**Q.** For `CC(C)=CC1CC(C)CCO1` (stereo unspecified), which outcome is on record?
**A.** inactive

**Q.** For `Nc1ccc(-c2ccc(F)cc2)cc1`, which outcome is on record?
**A.** inactive

**Q.** For `FC(F)=C(F)OC(F)(F)C(F)(F)C(F)(F)F`, which outcome is on record?
**A.** inactive

**Q.** For `CCCOC(=O)CCCCC(=O)OCCC`, which outcome is on record?
**A.** inactive

**Q.** With `OCCN(CCO)c1ccccc1` as the compound, how does the outcome read?
**A.** inactive

**Q.** Which outcome does the source give for `O=C(O)c1cc(Cl)cc([N+](=O)[O-])c1Cl` here?
**A.** inactive

**Q.** With `CCCCC(CC)COC(=O)c1ccccc1O` (stereo unspecified) as the compound, how does the outcome read?
**A.** inactive

**Q.** Which outcome does the source give for `CCc1nccnc1C` here?
**A.** inactive

**Q.** Which outcome does the source give for `CC(=O)Nc1ccc2c(c1)Cc1cc(NC(C)=O)ccc1-2` here?
**A.** inactive

**Q.** With `OCCCS` as the compound, how does the outcome read?
**A.** inactive

**Q.** With `Cc1cccc(OCCOc2cccc(C)c2)c1` as the compound, how does the outcome read?
**A.** inactive

**Q.** Which outcome does the source give for `Cc1ccc([N+](=O)[O-])cc1S(=O)(=O)O` here?
**A.** inactive

**Q.** With `COC(=O)c1cc(Cl)ccc1[N+](=O)[O-]` as the compound, how does the outcome read?
**A.** inactive

**Q.** For `Cc1oncc1C(=O)Nc1ccc(C(F)(F)F)cc1`, which outcome is on record?
**A.** inactive

**Q.** Which outcome does the source give for `CC(C)c1ccc2cc(C(C)C)ccc2c1` here?
**A.** inactive

**Q.** For `C=CC(=O)OCCOC(=O)C=C`, which outcome is on record?
**A.** inactive

**Q.** Which outcome does the source give for `CCCCCCCCCCCCCOP(=O)(O)O` here?
**A.** inactive

Assay: ATG_ERE_CIS: Attagene CIS-FACTORIAL HepG2 Assay for Estrogen Response Element (ERE) (AID 2282940)
Conditions: HepG2 ERE cis-reporter, Attagene RNA transcript; actives raise or lower the signal
How it was run: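 After 24 h compound treatment, RNA from transfected HepG2 cells was reverse-transcribed, reporter cDNA PCR-amplified, FAM-labelled, HpaI-cut and resolved by capillary electrophoresis. ERE-driven cis reporter transcripts reflect endogenous factors; gain or loss scored against DMSO.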

**Q.** For `C=C(C)C(=O)OCCO`, which outcome is on record?
**A.** inactive

**Q.** For `C1=Cc2ccccc2C1`, which AC50 is on record?
**A.** 44.3 µM (active)

**Q.** With `CCOC(=O)CC` as the compound, how does the outcome read?
**A.** inactive

**Q.** With `CCC(=O)Oc1ccc(/C(CC)=C(\CC)c2ccc(OC(=O)CC)cc2)cc1` as the compound, how does the AC50 read?
**A.** 0.0825 µM (active)

**Q.** For `CO[Si](CCC1CCC2OC2C1)(OC)OC` (stereo unspecified), which outcome is on record?
**A.** inactive

**Q.** For `CCCCCC/C=C\CCCCCCCC(=O)O`, which outcome is on record?
**A.** inactive

**Q.** With `Cc1cc(=O)n(-c2ccccc2)n1C` as the compound, how does the outcome read?
**A.** inactive

**Q.** Which outcome does the source give for `FC(F)(F)C(=NOCC1OCCO1)c1ccc(Cl)cc1` here?
**A.** inactive

**Q.** For `CCOC(=O)N1CCC(=C2c3ccc(Cl)cc3CCc3cccnc32)CC1`, which outcome is on record?
**A.** inactive

**Q.** With `COc1cc(C)ccc1C(C)C` as the compound, how does the outcome read?
**A.** inactive

**Q.** Which outcome does the source give for `CCCCCCCOC(=O)CCC` here?
**A.** inactive

**Q.** For `Cc1ccc(C(C)c2ccc(C)c(C)c2)cc1C`, which outcome is on record?
**A.** inactive

**Q.** Which outcome does the source give for `O=C(/C=C/C=C/c1ccc2c(c1)OCO2)N1CCCCC1` here?
**A.** inactive

**Q.** For `CC(C)=CCC[C@H](C)CCO`, which outcome is on record?
**A.** inactive

**Q.** With `O=C1CCCCCCCCCCC(=O)OCCO1` as the compound, how does the outcome read?
**A.** inactive

**Q.** For `COCC(C)N` (stereo unspecified), which outcome is on record?
**A.** inactive

**Q.** Which outcome does the source give for `CC(=O)[C@@]1(O)CC[C@H]2[C@@H]3C[C@H](C)C4=CC(=O)C=C[C@]4(C)[C@@]3(F)[C@@H](O)C[C@@]21C` here?
**A.** inactive

**Q.** With `CC(C)CC(O)Cc1ccccc1` (stereo unspecified) as the compound, how does the outcome read?
**A.** inactive

**Q.** For `CCCCOCCOC(=O)COc1nc(Cl)c(Cl)cc1Cl`, which AC50 is on record?
**A.** 26.2 µM (active)

**Q.** Which outcome does the source give for `COC(=O)/C=C\C(=O)O` here?
**A.** inactive

**Q.** Which outcome does the source give for `C=C[Si](OC(C)=O)(OC(C)=O)OC(C)=O` here?
**A.** inactive

**Q.** For `Cc1c(C)c([N+](=O)[O-])c(C(C)(C)C)c([N+](=O)[O-])c1C`, which outcome is on record?
**A.** inactive

**Q.** For `O=[N+]([O-])C1(Br)COCOC1`, which outcome is on record?
**A.** inactive

**Q.** With `CC(C)=CC1CC(C)CCO1` (stereo unspecified) as the compound, how does the outcome read?
**A.** inactive

**Q.** Which AC50 does the source give for `Nc1ccc(-c2ccc(F)cc2)cc1` here?
**A.** 18.2 µM (active)

**Q.** For `FC(F)=C(F)OC(F)(F)C(F)(F)C(F)(F)F`, which outcome is on record?
**A.** inactive

**Q.** For `CCCOC(=O)CCCCC(=O)OCCC`, which outcome is on record?
**A.** inactive

**Q.** With `OCCN(CCO)c1ccccc1` as the compound, how does the outcome read?
**A.** inactive

**Q.** For `O=C(O)c1cc(Cl)cc([N+](=O)[O-])c1Cl`, which outcome is on record?
**A.** inactive

**Q.** With `CCCCC(CC)COC(=O)c1ccccc1O` (stereo unspecified) as the compound, how does the AC50 read?
**A.** 32.5 µM (active)

**Q.** Which outcome does the source give for `CCc1nccnc1C` here?
**A.** inactive

**Q.** With `CC(=O)Nc1ccc2c(c1)Cc1cc(NC(C)=O)ccc1-2` as the compound, how does the outcome read?
**A.** inactive

**Q.** For `OCCCS`, which outcome is on record?
**A.** inactive

**Q.** With `Cc1cccc(OCCOc2cccc(C)c2)c1` as the compound, how does the outcome read?
**A.** inactive

**Q.** Which outcome does the source give for `Cc1ccc([N+](=O)[O-])cc1S(=O)(=O)O` here?
**A.** inactive

**Q.** For `COC(=O)c1cc(Cl)ccc1[N+](=O)[O-]`, which outcome is on record?
**A.** inactive

**Q.** Which AC50 does the source give for `Cc1oncc1C(=O)Nc1ccc(C(F)(F)F)cc1` here?
**A.** 25.7 µM (active)

**Q.** Which outcome does the source give for `CC(C)c1ccc2cc(C(C)C)ccc2c1` here?
**A.** inactive

**Q.** Which outcome does the source give for `C=CC(=O)OCCOC(=O)C=C` here?
**A.** inactive

**Q.** Which outcome does the source give for `CCCCCCCCCCCCCOP(=O)(O)O` here?
**A.** inactive

Reference: PubChem BioAssay (EPA / NIEHS)
